# In PubChem BioAssay (Tox21):
# Inconclusive results are not listed. Where a call stands in place of a potency, no number is given. Values without a mark were called inactive. The source made the active and inactive calls. Calls come from the whole dose curve; as a rule, active = well fitted cell-killing curve with a large enough effect in the repeat runs; inconclusive = weak or mixed curves, or effect the other way; inactive = flat fitted curve, though single readings scatter.
# Assay: qHTS assay to identify small molecule antagonists of the estrogen receptor alpha (ER-alpha) signaling pathway using the BG1 cell line in the presence of 0.1 nM 17-beta-estradiol - cell viability counter screen (AID 1259241); note: nearly all actives have a fitted effect of over 40% in size
# Conditions: VM7Luc4E2 (BG1) viability, CellTiter-Fluor protease, 22 h, 0.1 nM estradiol agonist added; series mostly up to 92.4 µM; activity change, negative = cytotoxicity: at the top concentration
# Excerpt: National Center for Advancing Translational Sciences [NCATS]
# NIH Chemical Genomics Center [NCGC]
# U.S. Environmental Protection Agency [EPA]
# National Institutes of Environmental Health Sciences [NIEHS]
# National Toxicology Program [NTP]
# U.S. Food and Drug Administration [FDA]
# Estrogen receptor (ER), a member of the nuclear hormone receptor plays an important role in development, metabolic homeostasis and reproduction. Two subtypes of ER, ER-alpha and ER-beta, have similar expression patterns with some uniqueness in both types. Endocrine disrupting chemicals (EDCs) and their interactions with steroid hormone receptors like ER causes disruption of normal endocrine function. Therefore, it is important to understand the effect of environmental chemicals in ER signaling pathway. For identifying ER antagonists, VM7Luc4E2 cell line was used to screen against Tox21 compound libraries.
# VM7Luc4E2 cell line (provided by Denison MS, University of California) endogenously express full-length ER-alpha and is stably transfected with a plasmid containing four estrogen responsive elements (ERE) upstream of a luciferase reporter gene. The current screening for identification of ER-alpha inhibitors against Tox21 compound libraries used lower concentration (0.1 nM) of 17beta-Estradiol as a stimulator. The cytotoxicity of the Tox21 compound libraries against VM7Luc4E2 cell line was tested by measuring live-cell protease activity using CellTiter-Fluor assay in the same wells.
# Tox21 Assay Protocol Summary:
# VM7Luc4E2 cells were cultured in phenol red free assay medium containing 10% charcoal stripped FBS for 5 days prior to the assay. The cells were dispensed at 4,000 cells/well in 4 uL of assay medium into white wall/solid-bottom 1536-well plates (Corning Life Sciences, Corning, NY) using a Multidrop Combi (ThermoFisher Scientific, Waltham, MA) dispenser. After the assay plates were incubated at 37C and 5% CO2 for 24 hr, 23 nL of compounds dissolved in DMSO, positive controls or DMSO only was transferred to the assay plates by a Pintool station (Kalypsys, San Diego, CA). The transfer of compounds was followed by the addition of 1 uL of 0.1 nM (final concentration) agonist (17beta-Estradiol)/assay medium using a Flying Reagent Dispenser (FRD, Aurora Discovery, San Diego, CA). The plates were incubated at 37C and 5% CO2 for 22 hr. For cytotoxicity assay, 1 uL of CellTiter-Fluor reagent (Promega Corporation, Madison, WI) was added to each well using the FRD and after 30 min incubation at 37C and 5% CO2, The fluorescence intensity was measured using ViewLux plate reader (PerkinElmer, Shelton, CT).
# Potency is the fitted concentration of half-maximal effect.
Structure (SMILES),Potency,"activity change, negative = cytotoxicity [%]"
CC[C@H](C)C(=O)O[C@H]1C[C@@H](C)C=C2C=C[C@H](C)[C@H](CC[C@@H]3C[C@@H](O)CC(=O)O3)[C@H]21,inactive,–
O=P(OC(CCl)CCl)(OC(CCl)CCl)OC(CCl)CCl,inactive,–
c1ccc(OCCOc2ccccc2)cc1,inactive,–
CCCCCC(N)=O,inactive,–
CN(C)CCC(c1ccccc1)c1ccccn1 (stereo not given),inactive,–
CC(=O)CC(=O)Nc1ccccc1,inactive,–
C=CCNC(N)=S,inactive,–
COS(C)(=O)=O,inactive,–
CCCCCOC(C)=O,inactive,–
CSCCC=O,inactive,–
Cc1ccc2oc(=O)ccc2c1,inactive,–
c1c[nH]cn1,inactive,–
NNc1nncc2ccccc12,inactive,–
CN(C)CCCN,inactive,–
CC1CCC(C(C)C)C(O)C1 (stereo not given),inactive,–
COc1cc(Cc2cnc(N)nc2N)cc(OC)c1OC,inactive,–
C[Si](O[Si](C)(C)C)O[Si](C)(C)C,inactive,–
CCCSc1ccc2nc(NC(=O)OC)[nH]c2c1,inactive,–
CC(C)CC(=O)CC(C)C,inactive,–
O=C(O)c1cc(=O)c2c(OCC(O)COc3cccc4oc(C(=O)O)cc(=O)c34)cccc2o1,–,-10.2

Structure (SMILES),Potency,"activity change, negative = cytotoxicity [%]"
CCCCCCCCCCCCOCCO,inactive,–
CC(=O)Nc1ccccc1,inactive,–
Cc1occc(=O)c1O,inactive,–
O=C(O)c1ccccc1C(c1ccc(O)cc1)c1ccc(O)cc1,inactive,–
CN(C)CCOCCN(C)C,inactive,–
Oc1cccc2ccccc12,inactive,–
O=C=NCCCCCCN=C=O,inactive,–
Cc1ccc(S(N)(=O)=O)cc1,inactive,–
O=C(O)c1ccc(C(=O)O)cc1,inactive,–
Nc1cc([N+](=O)[O-])ccc1O,48.6 µM (active),–
Cc1cccc(O)c1,inactive,–
c1ccc2scnc2c1,inactive,–
O=S1(=O)CC=CC1,inactive,–
O=c1[nH]c(=O)n([C@H]2CCCO2)cc1F,inactive,–
O=S(=O)(O)c1ccc2ccccc2c1,inactive,–
O=C(Oc1ccccc1)c1ccccc1,inactive,–
COc1ccc(Cl)cc1C(=O)NCCc1ccc(S(=O)(=O)NC(=O)NC2CCCCC2)cc1,inactive,–
O=C1CCC(N2C(=O)c3ccccc3C2=O)C(=O)N1 (stereo not given),inactive,–
CC1CCC2CC1C2(C)C (stereo not given),inactive,–
O=C(O)[C@H](O)[C@@H](O)[C@H](O)[C@H](O)CO,inactive,–
